Sampled rows, rich in hits. Any-hit rate of the full collection: about 3.2%.
AMA1 RON2 block: inhibitors of Plasmodium falciparum AMA1-RON2 interaction; AlphaScreen AMA1-biotinylated RON2 peptide binding; Potency, µM (titrated, usually from 58.2 µM), for the others: top-dose activity change, negative = inhibition, actives largely listed as inhibitors; 360,000 tested, 0.2% active; AID 720542;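 also: 0% = vehicle wells and -100% = peptide control; nearly all actives have a fitted effect of over 45% in size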
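AMA1 (3D7) with his tag at 25 nM final met compounds first, then biotinylated RON2 peptide at 25 nM; detection used donor plus acceptor beads, 10 µg/mL apiece, read by AlphaScreen after 30 min at room temperature.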
AmpC inh detg: blocks E. coli AmpC beta-lactamase in detergent assay | Potency, µM (highest dose often 114 µM), for the others: at the highest dose activity change, negative = inhibition, actives largely listed as inhibitors | P00811 | 370,000 tested, 0.041% active | AmpC hydrolysis of nitrocefin, absorbance 480 nm, 0.01% Triton;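 also: 0% = no-compound wells and -100% = no-enzyme wells; nearly all actives have a fitted effect of over 25% in size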
Target sequence (P00811 whole entry, looked up): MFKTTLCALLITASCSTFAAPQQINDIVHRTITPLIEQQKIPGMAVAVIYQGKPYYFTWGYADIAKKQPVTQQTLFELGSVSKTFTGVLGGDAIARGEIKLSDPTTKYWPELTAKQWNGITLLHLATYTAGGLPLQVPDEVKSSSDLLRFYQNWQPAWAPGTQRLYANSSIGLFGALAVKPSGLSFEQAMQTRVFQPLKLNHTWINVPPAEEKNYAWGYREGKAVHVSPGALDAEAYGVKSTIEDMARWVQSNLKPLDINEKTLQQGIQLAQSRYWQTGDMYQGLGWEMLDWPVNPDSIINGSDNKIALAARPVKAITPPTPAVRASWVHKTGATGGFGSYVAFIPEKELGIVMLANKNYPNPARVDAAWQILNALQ
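AmpC (5.3 nM in the dispensed reagent) in 20 mM phosphate pH 7.0 with 0.01% (detergent screen) or 0.0001% Triton X-100 was preincubated with compounds for 15 min at room temperature. Nitrocefin was then added from an 800 uM solution, and hydrolysis was followed at 480 nm.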
Sm TGR block: blocks Schistosoma mansoni thioredoxin glutathione reductase; Q962Y6; purified TGR, DTNB reduction, TNB absorbance 405 nm; Potency, µM (highest dose often 114 µM), for inactives: at the highest dose activity change, negative = inhibition, most hits filed as inhibitors; 360,000 tested, 3% active; also: nearly all actives have a fitted effect of over 60% in size
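Kinetic colorimetric format: TGR-catalysed, NADPH-driven DTNB reduction monitored via TNB absorbance. Enzyme dispensed at 20 nM; compound exposure 15 min at room temperature before reaction start.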
RE007 growth inh: less growth of the S. pombe RE007 Vpr strain | S. pombe RE007 Vpr strain, BacTiter-Glo ATP luminescence, 24 h | Potency, µM (highest dose often 92.2 µM), for inactives: top-dose activity change, negative = less growth, usual class: inhibitors | 360,000 tested, 0.21% active | AID 651644; active = well fitted falling curve with a large enough effect; inconclusive = small, poorly fitted or top-dose-only effect; inactive = no such curve, though single readings can be large or run the other way; also: nearly all actives have a fitted effect of over 50% in size
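Fission yeast RE007 carrying one integrated HIV-1 vpr copy, seeded at OD 0.01 in PMG+AL medium with 23 nL pinned compound. Grown 24 h at 30 degrees; viability read by BacTiter-Glo luminescence after 5 min.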
AmpC no deterg: blocks E. coli AmpC beta-lactamase in detergent-free assay; P00811; AmpC nitrocefin hydrolysis, absorbance 480 nm, 0.0001% Triton; Potency, µM (highest dose often 57.1 µM), for inactives: top-dose activity change, negative = inhibition, usual class: inhibitors; 330,000 tested, 0.52% active; AID 485341;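 also: plate controls were no compound for no effect and no enzyme for full effect; nearly all actives have a fitted effect of over 20% in size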
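20 mM phosphate pH 7.0 + 0.01% (detergent screen) or 0.0001% Triton X-100; 5.3 nM AmpC reagent; cpd preinc 15 min RT; nitrocefin (800 uM stock) to start; A480 q20 s × 4 min; Activity was normalised to no-enzyme and no-compound control wells.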
* = called active by the depositor; [ ] = another dose, or the depositor's remark. Unless noted, calls follow the shape of the dose curve; as a rule, active = well fitted curve in the direction sought with a large enough effect; inconclusive = small, poorly fitted or top-dose-only effect, or another doubt; inactive = no such curve, though single readings can be large; an effect the other way counts as inactive or inconclusive. Unless noted, % is scaled to controls: 0 for no effect and ±100 for the full control effect; potency is read from the fitted curve at half-maximal effect.

`Cc1ccc(-c2[nH]ncc2/C=N/n2c(COc3ccccc3)nc3ccccc3c2=O)cc1` gave AMA1 RON2 block 27%, AmpC inh detg -2%, Sm TGR block -1%, RE007 growth inh -1% and AmpC no deterg -9%.
`CC(=O)Oc1ccc(N2C(=O)C3C4C=CC(CO)(O4)C3C2=O)cc1` (stereo unspecified) gave AMA1 RON2 block -1%, AmpC inh detg inconclusive, Sm TGR block 0.89µM*, RE007 growth inh 7.9µM* and AmpC no deterg -2%.
COc1ccc(C2NC(Cc3ccccc3)(C(=O)O)C3C(=O)N(c4ccccc4OC)C(=O)C23)cc1 (stereo unspecified) was read as AMA1 RON2 block 3%, AmpC inh detg -2%, Sm TGR block 22µM*, RE007 growth inh 2% and AmpC no deterg -9%.
Screening Cc1cccc2cc(CN(CC3CCCO3)C(c3nnnn3Cc3ccco3)C(C)C)c(=O)[nH]c12 (stereo unspecified) returned AMA1 RON2 block -11%, AmpC inh detg 4%, Sm TGR block 50µM*, RE007 growth inh -2% and AmpC no deterg 45%.
Cc1ccccc1/C=C/C(=O)c1ccc([N+](=O)[O-])o1 was read as AMA1 RON2 block inconclusive, AmpC inh detg 7%, Sm TGR block 2µM*, RE007 growth inh 8.9µM* and AmpC no deterg -15%.
N#C/C(=C/c1ccc(N2CCCCC2)o1)c1cccc(F)c1 was read as AMA1 RON2 block -5%, AmpC inh detg inconclusive, Sm TGR block 2.5µM*, RE007 growth inh -21% and AmpC no deterg -20%.
CCCc1cc(N2CCN(C(=O)c3ccco3)CC2)n2c(nc3ccccc32)c1C#N was read as AMA1 RON2 block 2%, AmpC inh detg 3%, Sm TGR block 40µM*, RE007 growth inh 12% and AmpC no deterg 88%.
Screening CCOc1ccc(NC2=C(Cl)C(=O)N(C3CCCCC3)C2=O)cc1 returned AMA1 RON2 block -1%, AmpC inh detg -10%, Sm TGR block 7%, RE007 growth inh -7% and AmpC no deterg -21%.
Screening CCCCCCn1c(=O)c(F)cn(Cc2ccc(OC)c([N+](=O)[O-])c2)c1=O returned AMA1 RON2 block -9%, AmpC inh detg 2%, Sm TGR block -1%, RE007 growth inh 2% and AmpC no deterg 0.14µM*.
Screening CC(C)(C)C(=O)[C@@H]1[C@@H]2C(=O)N(Cc3ccccc3)C(=O)[C@@H]2[C@H]2c3ccccc3C=CN12 returned AmpC inh detg -11%, Sm TGR block inconclusive and AmpC no deterg -26%.
For C=CCNC(=O)/C(C#N)=C\c1cc(Cl)c(O)c(OCC)c1 the results were AMA1 RON2 block -9%, AmpC inh detg -1%, Sm TGR block 40µM*, RE007 growth inh -12% and AmpC no deterg -15%.
`CCC1(C)NC(C(=O)O)Cc2c1[nH]c1ccccc21` (stereo unspecified) gave AMA1 RON2 block -4%, AmpC inh detg -12%, Sm TGR block 35µM*, RE007 growth inh 9% and AmpC no deterg -16%.
O=C(O)COc1ccc(/C=N/n2c(COc3ccccc3)nc3ccccc3c2=O)cc1 was read as AMA1 RON2 block -24%, AmpC inh detg -1%, Sm TGR block -8%, RE007 growth inh -23% and AmpC no deterg -29%.
Screening COc1ccc(N2CCN(c3oc(Cc4ccccc4)nc3C#N)CC2)cc1 returned AMA1 RON2 block 17µM*, AmpC inh detg 3%, Sm TGR block 4%, RE007 growth inh 0% and AmpC no deterg -12%.
`Cc1cc(C)c(O)c(N)c1` gave AmpC inh detg -1%, Sm TGR block 3.2µM* and AmpC no deterg -44%.
COC(=O)CC1Oc2ccccc2-n2cc(-c3ccc(Cl)cc3)nc21 (stereo unspecified) was read as AmpC inh detg 2% and Sm TGR block 3%.
For O=C(CC(c1cccs1)N1Cc2ccccc2C1=O)Nc1ccc(F)cc1 (stereo unspecified) the results were AmpC inh detg 6% and Sm TGR block 4%.
Screening COc1ccc(C(=O)n2nnc3ccccc32)cc1OC returned AMA1 RON2 block 6%, AmpC inh detg -17%, Sm TGR block 6.3µM*, RE007 growth inh -7% and AmpC no deterg -34%.
`CCCOc1ccc(N2C(=O)CC(SCc3nc4ccccc4[nH]3)C2=O)cc1` (stereo unspecified) gave AMA1 RON2 block 56%, AmpC inh detg 1%, Sm TGR block inconclusive, RE007 growth inh 63µM* and AmpC no deterg -17%.
CC(C)c1nnc(NC(=O)c2nc(SCc3ccc(F)cc3)ncc2Cl)s1 was read as AmpC inh detg 10% and Sm TGR block 2%.
For COc1ccc(CNC(=O)c2ccc(Cn3cc(Cl)cn3)o2)cc1 the results were AMA1 RON2 block -7%, AmpC inh detg -9%, Sm TGR block 14µM*, RE007 growth inh 21% and AmpC no deterg -14%.
N=C1C(c2nc3ccccc3s2)=C(O)CN1NC(=O)c1ccccc1[N+](=O)[O-] was read as AMA1 RON2 block 0%, AmpC inh detg 0%, Sm TGR block 6%, RE007 growth inh -4% and AmpC no deterg -4%[2.29 µM].
`Cn1c(N)c(C(=O)COC(=O)C2CCCCC2)c(=O)n(C)c1=O` gave AMA1 RON2 block -5%, AmpC inh detg -2%, Sm TGR block 3%, RE007 growth inh -13% and AmpC no deterg 7%.
O=C(C[C@H]1CC[C@@H]2[C@H](COC[C@@H](O)CN2Cc2ccc(Cl)cc2)O1)NCCc1ccccc1 was read as AMA1 RON2 block 2% and RE007 growth inh 0%.
For COc1ccccc1N1CCN(S(=O)(=O)c2ccc(F)c(C(=O)Nc3ccc(C)c(F)c3)c2)CC1 the results were AmpC inh detg 7% and Sm TGR block 4%.
For COc1cc(OC)cc(C(=O)NCc2ccc3[nH]c(C)cc3c2)c1 the results were AMA1 RON2 block -14%, AmpC inh detg 4%, Sm TGR block inconclusive, RE007 growth inh 32% and AmpC no deterg -42%.
For C=CCSc1nnc(NC(=O)c2cn(CC)c3nc(C)ccc3c2=O)s1 the results were AMA1 RON2 block -17%, AmpC inh detg -7%, Sm TGR block 50µM*, RE007 growth inh 1% and AmpC no deterg -23%.
COC(=O)c1ccc(N2C(=O)CC(N3CCN(C(=O)c4ccco4)CC3)C2=O)cc1 (stereo unspecified) was read as AMA1 RON2 block 6%, AmpC inh detg -4%, Sm TGR block inconclusive, RE007 growth inh 2% and AmpC no deterg -10%.
`COc1ccccc1N1CCN(C(=O)CSc2n[nH]c(-c3ccccc3Cl)n2)CC1` gave AmpC inh detg 1% and Sm TGR block 1%.

Bioassay records (PubChem)
